Each compound was assayed on Caenorhabditis elegans dauer (daf-2(e1370)) (assay: proportion of mobile C. elegans dauer larvae relative to DMSO control (fraction of DMSO control); higher = more viable, less nematicidal, active = 0.63 or less; extreme values may be limits of the assay). Settings: 60 µM; 5 days; temperature: 20 °C.
Method: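 DODA library (846 commercial 1,3,4- and 1,2,4-oxadiazole compounds plus commercial nematicide controls) screened at a single dose of 60 µM (0.6% DMSO) in 96-well plates, two biological replicates. Read-outs: C. elegans N2 L1 survival/reproduction score at day 6, 20 °C (0: 0-10 worms, 1: 11-20, 2: 21-50, 3: >50, 4: overgrown/starved). C. elegans daf-2 dauer, D. dipsaci and M. hapla J2 mobility at day 5, 20 °C, and P. penetrans mobility at day 5, 20 °C, each relative to DMSO controls. M. hapla egg hatching at day 12, 25 °C, relative to the mean of 8 DMSO wells on the same plate.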
In the case of CC(=O)Nc1ccc(-c2nnc(SCc3ccccc3)o2)cc1, the “proportion of mobile C. elegans dauer larvae” value (from here on “proportion”) is reported as 1 (inactive).
With CCOc1ccc(NC(=O)CSc2nnc(-c3ccncc3)o2)cc1 the “proportion” value was 1 (inactive).
With Cc1cnc(NC(=O)CSc2nnc(-c3cccc(Cl)c3)o2)s1 the “proportion” value was 1 (inactive).
COc1ccccc1-c1nnc(SCc2ccccc2C#N)o1 was tested, and the “proportion” value was 1 (inactive).
For Clc1ccc(OCc2nc(-c3ccccc3)no2)c(Br)c1, the “proportion” value was 1 (inactive).
For c1ccc(-c2noc(C3COc4ccccc4O3)n2)cc1 (stereo not given), the “proportion” value was 0.539 (active).
COc1cccc(-c2noc(COc3ccc(C)c(C)c3)n2)c1 was tested, and the “proportion” value was 1 (inactive).
O=C(CSc1nnc(-c2ccc(Cl)cc2)o1)NC1CCCCC1 was tested, and the “proportion” value was 1 (inactive).
Clc1ccc(SCc2nc(-c3ccccc3)no2)cc1 was tested, and the “proportion” value was 0.59 (active).
In the case of CC(C)(C)NC(=O)CSc1nnc(-c2ccc(C(C)(C)C)cc2)o1, the “proportion” value is reported as 1 (inactive).
For Cc1ccc(OCc2nc(-c3ccc(Cl)cc3)no2)cc1C, the “proportion” value was 1 (inactive).
Cc1ccc(-c2nc(-c3ccccc3)no2)cc1C was tested, and the “proportion” value was 1 (inactive).
In the case of Cc1ccc(-c2nc(-c3ccccc3Br)no2)cc1, the “proportion” value is reported as 1 (inactive).
In the case of Cc1ccc(NC(=O)CSc2nnc(-c3ccco3)o2)cc1Br, the “proportion” value is reported as 1 (inactive).
For COc1ccc(CCC(=O)Nc2ccc(-c3noc(-c4ccccc4C)n3)cc2)cc1, the “proportion” value was 1 (inactive).
Cc1cc(OCc2nc(-c3cccnc3)no2)c(C)cc1Br was tested, and the “proportion” value was 1 (inactive).
In the case of O=C(c1ccccc1-c1nc(-c2ccc(Cl)cc2)no1)N1CCCCC1, the “proportion” value is reported as 1 (inactive).
Cc1cccc(-c2noc(-c3ccc(Cl)cc3)n2)c1 was tested, and the “proportion” value was 1 (inactive).
In the case of Cc1cccc(-c2noc(-c3ccccc3F)n2)c1, the “proportion” value is reported as 1 (inactive).
With Cc1ccc(OCc2nc(-c3ccccc3Cl)no2)c(C)c1 the “proportion” value was 1 (inactive).
For Fc1cccc(-c2nc(-c3ccccc3)no2)c1, the “proportion” value was 1 (inactive).
With Cc1cccc(-c2nnc(SCC(=O)NC(C)c3ccccc3)o2)c1 (stereo not given) the “proportion” value was 1 (inactive).
In the case of Cc1ccccc1-c1nnc(SCc2ccc(F)cc2)o1, the “proportion” value is reported as 1 (inactive).
With O=C(Nc1ccccc1-c1nc(-c2ccncc2)no1)c1ccccc1Cl the “proportion” value was 1 (inactive).
CC(C)CCC(=O)Nc1ccccc1-c1nc(-c2ccncc2)no1 was tested, and the “proportion” value was 1 (inactive).
With C#CCOc1ccc(-c2nc(-c3ccccc3)no2)cc1 the “proportion” value was 1 (inactive).
With c1ccc2c(-c3nc(-c4ccncc4)no3)cccc2c1 the “proportion” value was 1 (inactive).
CCCC(=O)Nc1ccccc1-c1nc(-c2cccnc2)no1 was tested, and the “proportion” value was 1 (inactive).
Cc1ccc(OCc2nc(-c3ccccc3)no2)c(Br)c1 was tested, and the “proportion” value was 1 (inactive).
CC(C)C(=O)Nc1ccccc1-c1nc(-c2cccnc2)no1 was tested, and the “proportion” value was 1 (inactive).
With Brc1ccc(-c2nnc(SCc3ccccc3)o2)cc1 the “proportion” value was 1 (inactive).
For COc1nc(C)ccc1-c1noc(-c2ccc(Cl)cc2)n1, the “proportion” value was 1 (inactive).
With COc1ccc(-c2noc(-c3cccc(Br)c3)n2)cc1 the “proportion” value was 1 (inactive).
With Cc1ccc(OCc2nc(-c3cccnc3)no2)c(Br)c1 the “proportion” value was 1 (inactive).
With COc1cccc(-c2noc(COc3cc(C)ccc3C)n2)c1 the “proportion” value was 1 (inactive).
O=C(CSc1nnc(-c2cccc(Cl)c2)o1)N1CCCCC1 was tested, and the “proportion” value was 1 (inactive).
For CC1CCN(C(=O)CSc2nnc(-c3cc4ccccc4o3)o2)CC1, the “proportion” value was 1 (inactive).
In the case of CCN(Cc1ccccc1)C(=O)c1ccccc1-c1nc(-c2cccc(C)c2)no1, the “proportion” value is reported as 1 (inactive).
With Cc1cc(OCc2nc(-c3ccccc3)no2)ccc1Br the “proportion” value was 1 (inactive).
In the case of Clc1ccc(OCc2nc(-c3ccccc3)no2)cc1, the “proportion” value is reported as 1 (inactive).

Reference: the supplement of paper PMC11219838
